Measured values published in PubChem BioAssay (Tox21).
Results filed as inconclusive are left out. Activity calls are given as the source filed them. Unless noted, calls come from the whole dose curve; as a rule, active = well fitted curve in the direction sought with a large enough effect in the repeat runs; inconclusive = weak or mixed curves; inactive = no such curve, though single readings can be large; an effect the other way counts as inactive or inconclusive.

Experiments:
[1] = qHTS assay to test for compound auto fluorescence at 535 nm (green) in HEK293 cells (AID 720680)
[2] = qHTS assay to test for compound auto fluorescence at 460 nm (blue) in HEK293 cell free culture (AID 720681)
Outline: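 Blue fluorescence (Ex 405/Em 460 nm, triamterene-equivalent) was read immediately after pin transfer of compound or DMSO into medium (DMEM, 10% FBS) without cells.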

[3] = qHTS assay to test for compound auto fluorescence at 535 nm (green) in HEK293 cell free culture (AID 720682)
Outline: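 Measurement is a direct plate read of green fluorescence (485 nm in, 535 nm out) after compound addition to serum-supplemented DMEM lacking cells, with fluorescein used to express intensities.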

[4] = qHTS assay to test for compound auto fluorescence at 590 nm (red) in HEK293 cell free culture (AID 720683)
Outline: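 Red-channel autofluorescence of compounds in culture medium (DMEM, 10% FBS), no cells, measured at 540/590 nm. Rose Bengal sodium is the reference fluorophore for equivalence.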

[5] = qHTS assay to test for compound auto fluorescence at 590 nm (red) in HepG2 cell free culture (AID 720684)
Outline: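 Steps: dispense MEM/10% FBS medium, no cells; pin compound or DMSO vehicle; read red channel, Ex/Em 540/590 nm. Output given as Rose Bengal sodium equivalents.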

[6] = qHTS assay to test for compound auto fluorescence at 460 nm (blue) in HepG2 cell free culture (AID 720685)
Outline: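 Compound (23 nL) or DMSO pinned into cell-free MEM with 10% FBS; blue fluorescence read at 405/460 nm excitation/emission, expressed as auto-fluorescence equivalency to triamterene.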

[7] = qHTS assay to test for compound auto fluorescence at 535 nm (green) in HepG2 cell free culture (AID 720686)
[8] = qHTS assay to test for compound auto fluorescence at 460 nm (blue) in HepG2 cells (AID 720687)
Outline: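 Blue-channel autofluorescence (Ex/Em 405/460 nm, triamterene-equivalent) was measured after 1 hr compound exposure at 37 C, 5% CO2. Cells were HepG2, plated overnight at 37 C in MEM plus 10% FBS.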

[9] = biological target: Glucocorticoid receptor (Homo sapiens) (UniProt P04150); assay: qHTS assay to identify small molecule agonists of the glucocorticoid receptor (GR) signaling pathway (AID 720691; active = well fitted activation curve with a large enough effect in the signal ratio in the repeat runs, not every such curve was filed as active; the % refers to the signal ratio)
Glucocorticoid receptor (Homo sapiens), sequence (P04150 whole entry, looked up): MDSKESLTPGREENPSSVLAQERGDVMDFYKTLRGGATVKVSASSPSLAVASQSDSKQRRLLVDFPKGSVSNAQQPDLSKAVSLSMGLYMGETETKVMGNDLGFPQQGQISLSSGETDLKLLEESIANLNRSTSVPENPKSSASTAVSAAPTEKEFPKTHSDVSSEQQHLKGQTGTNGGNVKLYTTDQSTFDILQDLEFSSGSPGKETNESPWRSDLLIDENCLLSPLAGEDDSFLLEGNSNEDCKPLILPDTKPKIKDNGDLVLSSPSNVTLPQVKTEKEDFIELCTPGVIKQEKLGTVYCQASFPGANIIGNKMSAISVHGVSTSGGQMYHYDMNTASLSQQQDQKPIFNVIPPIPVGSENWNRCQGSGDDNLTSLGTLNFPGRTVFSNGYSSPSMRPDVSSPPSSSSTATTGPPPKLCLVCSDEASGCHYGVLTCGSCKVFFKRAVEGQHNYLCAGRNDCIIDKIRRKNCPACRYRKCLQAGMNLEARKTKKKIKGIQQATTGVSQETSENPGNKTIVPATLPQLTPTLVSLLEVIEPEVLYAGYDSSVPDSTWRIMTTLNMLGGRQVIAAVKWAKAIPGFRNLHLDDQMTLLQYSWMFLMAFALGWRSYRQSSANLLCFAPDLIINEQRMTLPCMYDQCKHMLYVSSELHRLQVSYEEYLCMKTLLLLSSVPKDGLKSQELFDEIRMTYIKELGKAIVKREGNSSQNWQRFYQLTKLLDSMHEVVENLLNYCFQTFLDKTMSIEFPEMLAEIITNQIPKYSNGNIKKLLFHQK
Outline: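 GR-bla HeLa cells (beta-lactamase reporter under glucocorticoid response element) were plated 4 h at 37 C/5% CO2, given compounds in DMSO, and incubated 18 h at 37 C. LiveBLAzer B/G FRET substrate was added for 2 h at room temperature, then fluorescence intensity read.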

[10] = biological target: Glucocorticoid receptor (Homo sapiens) (UniProt P04150); assay: qHTS assay to identify small molecule antagonists of the glucocorticoid receptor (GR) signaling pathway (AID 720692; active = well fitted inhibition curve with a large enough effect in the signal ratio in the repeat runs, not every such curve was filed as active; the % refers to the signal ratio)
Outline: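 GR-bla HeLa cells (beta-lactamase reporter under glucocorticoid response element) were pre-plated 4 h at 37 C, treated with compounds plus 5 nM dexamethasone (final) for 18 h, then read by LiveBLAzer B/G FRET fluorescence after 2 h.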

[11] = qHTS assay to identify small molecule antagonists of the glucocorticoid receptor (GR) signaling pathway - cell viability counter screen (AID 720693); note: nearly all actives have a fitted effect of over 55% in size
[12] = qHTS assay for identifying genotoxic compounds that show differential cytotoxicity against isogenic chicken DT40 cell lines with known DNA damage response pathways - Rad54/Ku70 mutant cell line (AID 743015); note: nearly all actives have a fitted effect of over 60% in size; note: potency is the fitted concentration of half-maximal effect
[13] = qHTS assay to identify small molecule antagonists of the androgen receptor (AR) signaling pathway - cell viability counter screen (AID 743033; note: nearly all actives have a fitted effect of over 45% in size)
[14] = biological target: Androgen receptor (Homo sapiens) (UniProt P10275); assay: qHTS assay to identify small molecule agonists of the androgen receptor (AR) signaling pathway (AID 743036; active = well fitted activation curve with a large enough effect in the signal ratio in the repeat runs, with a control signal flat, not every such curve was filed as active; the % refers to the signal ratio)
Androgen receptor (Homo sapiens), sequence (P10275 whole entry, looked up): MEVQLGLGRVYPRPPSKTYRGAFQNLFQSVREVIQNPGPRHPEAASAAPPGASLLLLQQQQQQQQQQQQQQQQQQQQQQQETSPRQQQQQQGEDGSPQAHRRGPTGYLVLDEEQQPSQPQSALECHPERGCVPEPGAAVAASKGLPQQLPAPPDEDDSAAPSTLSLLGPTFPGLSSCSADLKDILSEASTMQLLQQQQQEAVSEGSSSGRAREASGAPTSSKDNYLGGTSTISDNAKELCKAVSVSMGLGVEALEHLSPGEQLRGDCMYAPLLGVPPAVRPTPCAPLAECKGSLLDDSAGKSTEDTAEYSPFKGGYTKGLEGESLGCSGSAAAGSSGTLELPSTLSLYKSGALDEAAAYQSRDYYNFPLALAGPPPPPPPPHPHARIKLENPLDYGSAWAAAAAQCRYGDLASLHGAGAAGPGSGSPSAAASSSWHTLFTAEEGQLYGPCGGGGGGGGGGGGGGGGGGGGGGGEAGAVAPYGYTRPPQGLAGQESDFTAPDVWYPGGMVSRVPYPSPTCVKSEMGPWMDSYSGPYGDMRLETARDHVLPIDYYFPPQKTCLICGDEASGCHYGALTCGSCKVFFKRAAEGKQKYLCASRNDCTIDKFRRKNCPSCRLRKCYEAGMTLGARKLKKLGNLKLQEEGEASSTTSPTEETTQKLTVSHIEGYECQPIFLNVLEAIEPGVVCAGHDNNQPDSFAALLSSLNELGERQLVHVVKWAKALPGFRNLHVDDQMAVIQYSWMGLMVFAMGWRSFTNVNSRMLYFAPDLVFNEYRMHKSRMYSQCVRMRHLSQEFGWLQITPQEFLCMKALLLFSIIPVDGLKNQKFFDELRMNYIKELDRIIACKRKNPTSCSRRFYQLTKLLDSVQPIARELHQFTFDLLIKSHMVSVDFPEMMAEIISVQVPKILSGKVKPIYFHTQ
Outline: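 Beta-lactamase under UAS control, stably integrated in HEK293 GripTite cells, reports receptor activation. After 16 h compound treatment, cells received FRET substrate for 2 h at room temperature before fluorescence reading.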

[15] = biological target: Androgen receptor (Homo sapiens) (UniProt P10275); assay: qHTS assay to identify small molecule agonists of the androgen receptor (AR) signaling pathway using the MDA cell line (AID 743040; note: nearly all actives have a fitted effect of over 20% in size)
Outline: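 Cells plated, 5 h at 37C/0% CO2; compound or DMSO pinned; 16 h at 37C; ONE-Glo added; luminescence measured after 30 min at room temperature. Reporter line: MDA-kb2 with MMTV-luciferase responsive to AR and GR.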

[16] = qHTS assay to identify small molecule antagonists of the androgen receptor (AR) signaling pathway using the MDA cell line - cell viability counter screen (AID 743041; note: nearly all actives have a fitted effect of over 45% in size; note: potency is the fitted concentration of half-maximal effect)
Outline: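 Cells were plated at 3,000 per well and left 5 h. Compounds in DMSO were then pinned in, followed by R1881. After 16 h at 37C, CellTiter-Fluor fluorescence gave viability.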

[17] = biological target: Androgen receptor (Homo sapiens) (UniProt P10275); assay: qHTS assay to identify small molecule antagonists of the androgen receptor (AR) signaling pathway using the MDA cell line (AID 743042; note: nearly all actives have a fitted effect of over 55% in size)
Outline: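 Antagonist mode: compounds plus R1881 agonist added to MDA-kb2 AR-luc cells, incubated 16 h at 37C. Luciferase reporter luminescence quantified, with multiplexed CellTiter-Fluor readout for cell viability.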

[18] = qHTS assay for identifying genotoxic compounds that show differential cytotoxicity against isogenic chicken DT40 cell lines with known DNA damage response pathways - wild type cell line (AID 743012); note: nearly all actives have a fitted effect of over 60% in size; note: potency is the fitted concentration of half-maximal effect
Outline: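 Parental DNA repair-proficient DT40 cells, 300 per well, were pre-incubated ~0.5 h at 37 C/5% CO2, pin-dosed with compounds in DMSO, then incubated 40 h. Viability was read as CellTiter-Glo luminescence after 30 min at room temperature.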

[19] = qHTS assay for identifying genotoxic compounds that show differential cytotoxicity against isogenic chicken DT40 cell lines with known DNA damage response pathways - Rev3 mutant cell line (AID 743014); note: nearly all actives have a fitted effect of over 55% in size
[20] = biological target: Androgen receptor (Homo sapiens) (UniProt P10275); assay: qHTS assay to identify small molecule antagonists of the androgen receptor (AR) signaling pathway (AID 743035; active = well fitted inhibition curve with a large enough effect in the signal ratio in the repeat runs, not every such curve was filed as active; the % refers to the signal ratio)
Outline: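 HEK293 cells stably carrying a UAS-driven beta-lactamase reporter (AR-UAS-bla GripTite) were plated for 4 h at 37C, then given compound and the agonist R1881 and incubated 16 h. Reporter activity was read by LiveBLAzer B/G FRET fluorescence after 2 h at room temperature.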
% is set by controls: 0 for no effect and ±100 for the full control effect.

Cc1cc(Cl)c(C)cc1Cl
inactive: outcome [1] | outcome [2] | outcome [3] | outcome [4] | outcome [5] | outcome [6] | outcome [7] | outcome [8] | Potency [9] | outcome [10] | outcome [11] | Potency [12] | Potency [13] | outcome [14] | outcome [15] | Potency [16] | Potency [17]

C=C(C)C1CCC(C)(O)CC1 (stereo unspecified)
inactive: outcome [1] | outcome [2] | outcome [3] | outcome [4] | outcome [5] | outcome [6] | outcome [7] | outcome [8] | Potency [9] | outcome [10] | Potency [18] | Potency [19] | Potency [12] | Potency [13] | Potency [20] | outcome [14] | outcome [15] | Potency [16] | Potency [17]

CC(CN)CC(C)(C)CCN (stereo unspecified)
active: Potency [18] 44.4 µM | Potency [12] 44.4 µM | Potency [16] 6.27 µM
inactive: outcome [1] | outcome [2] | outcome [3] | outcome [4] | outcome [5] | outcome [6] | outcome [7] | outcome [8] | Potency [9] | outcome [10] | outcome [11] | Potency [13]

O=S(=O)(O)CCN1CCN(CCO)CC1
inactive: outcome [1] | outcome [2] | outcome [3] | outcome [4] | outcome [5] | outcome [6] | outcome [7] | outcome [8] | Potency [9] | outcome [10] | Potency [18] | Potency [12] | Potency [13] | Potency [16]

CN(C)CCOCCO
inactive: outcome [1] | outcome [2] | outcome [3] | outcome [4] | outcome [5] | outcome [6] | outcome [7] | outcome [8] | Potency [9] | outcome [10] | Potency [18] | Potency [12] | Potency [13] | Potency [16]

COc1ccc2c(c1)C(=O)N(CCc1ccc(S(=O)(=O)NC(=O)NC3CCCCC3)cc1)C(=O)C2(C)C
inactive: fluorescence, % of fluorescein [1] 0.0317% [at 18.6 µM] | fluorescence, % of fluorescent control [2] 0.0227% [at 18.6 µM] | activity change [3] 0.0882% [at 18.6 µM] | fluorescence, % of fluorescent control [4] -0.0169% [at 18.6 µM] | fluorescence, % of Rose Bengal [5] -0.0384% [at 18.6 µM] | fluorescence, % of fluorescent control [6] -0.0823% [at 18.6 µM] | fluorescence, % of fluorescein control [7] -0.167% [at 18.6 µM] | fluorescence, % of fluorescent control [8] -0.0057% [at 18.6 µM] | Potency [9] | outcome [10] | Potency [18] | Potency [12] | Potency [13] | Potency [20] | outcome [14] | outcome [15] | Potency [16] | Potency [17]

C=C(C)C(=O)OCCNC(C)(C)C
inactive: outcome [1] | outcome [2] | outcome [3] | outcome [4] | outcome [5] | outcome [6] | outcome [7] | outcome [8] | Potency [9] | outcome [10] | outcome [11] | Potency [18] | Potency [12] | Potency [13] | Potency [16]

C[C@H](N)[C@H](O)c1cccc(O)c1
inactive: fluorescence, % of fluorescein [1] 0.0113% [at 18.6 µM] | fluorescence, % of fluorescent control [2] 2.08% [at 18.6 µM] | activity change [3] 0.048% [at 18.6 µM] | fluorescence, % of fluorescent control [4] 0.0224% [at 18.6 µM] | fluorescence, % of Rose Bengal [5] -0.249% [at 18.6 µM] | fluorescence, % of fluorescent control [6] 1.92% [at 18.6 µM] | fluorescence, % of fluorescein control [7] 0.027% [at 18.6 µM] | fluorescence, % of fluorescent control [8] 1.56% [at 18.6 µM] | Potency [9] | outcome [10] | Potency [18] | Potency [19] | Potency [13] | Potency [16]
